# Reference: the supplement of paper PMC12494721
# Structures can show the parent of a compound that is named as a salt. Values without a mark were called inactive.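 Rule for the calls: for the amine columns active = adjusted P below 0.05 in both replicates with a change the same way and a mean fold change under 0.8 or over 1.25; inactive = the rest.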
# System: Escherichia coli IAI1
# Assay: fold change of Putrescine concentration vs plate DMSO controls (fold change (ratio)); higher = more amine produced, active = hit call of the paper (significant change in both replicates, either direction)
# Conditions: incubation time: 27 h, anaerobic, 37 °C
# Method in brief: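 Amines were quantified by LC–triple-quadrupole MS in dynamic MRM mode against external calibration curves, with drift correction within each batch. The samples were whole anaerobic mGAM cultures of four gut bacterial strains, grown for 27 h at 37 °C in 80 µL wells and extracted with cold acetonitrile/methanol with 0.1% formic acid, then centrifuged. Values are reported as fold change over DMSO controls on the same plate. The mean of 2 biological replicates is given.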
row,Structure (SMILES),fold change of Putrescine concentration
1,CNC(=C[N+](=O)[O-])NCCSCc1ccc(CN(C)C)o1 [Ranitidine hydrochloride] (20 µM),0.996
2,C/C(O)=C(\C#N)C(=O)Nc1ccc(C(F)(F)F)cc1 [Teriflunomide] (20 µM),1.07
3,Cc1ccsc1/C=C/C1=NCCCN1C [Morantel tartrate] (20 µM),1.01
4,CCCCOCCOCCOCc1cc2c(cc1CCC)OCO2 (20 µM),1
5,CC(C)C(=O)Nc1ccc([N+](=O)[O-])c(C(F)(F)F)c1 [Flutamide] (20 µM),0.977
6,N=c1nc(N2CCCCC2)cc(N)n1O [Minoxidil] (20 µM),0.982
7,C[C@]12CCC3=C4CCC(=O)C=C4CC[C@H]3[C@@H]1CC[C@@]2(O)CC#N [Dienogest] (20 µM),0.979
8,CN(Cc1cnc2nc(N)nc(N)c2n1)c1ccc(C(=O)N[C@@H](CCC(=O)O)C(=O)O)cc1 [Amethopterin] (20 µM),1
9,NC(=O)C1CO1 (centres undefined) [Glycidamide] (20 µM),0.993
10,O=C1[C@H]2CCCC[C@H]2C(=O)N1CCCCN1CCN(c2nsc3ccccc23)CC1 [Perospirone hydrochloride] (20 µM),0.989
11,C=C1[C@H](CO)[C@@H](O)C[C@@H]1n1cnc2c(=O)[nH]c(N)nc21 [Entecavir] (20 µM),0.972
12,O=c1n(CCCN2CCN(c3cccc(Cl)c3)CC2)nc2ccccn12 [Trazodone hydrochloride] (20 µM),1.01
13,CC(=O)Nc1nnc(S(N)(=O)=O)s1 [Acetazolamide] (20 µM),0.965
14,CCOC(=O)C1=C(C)NC(C)=C(C(=O)OC)C1c1cccc([N+](=O)[O-])c1 (centres undefined) [Nitrendipine] (20 µM),1.09
15,CCCSS/C(CCO)=C(/C)N(C=O)Cc1cnc(C)nc1N [Prosultiamine] (20 µM),0.949
16,CC(C)NCC(O)c1ccc(NS(C)(=O)=O)cc1 (centres undefined) [Sotalol hydrochloride] (20 µM),0.935
17,NC(=O)OCC(O)COc1ccc(Cl)cc1 (centres undefined) [Chlorphensin carbamate] (20 µM),1
18,C[C@]12CC[C@H]3[C@@H](CCC4=CC(=O)CC[C@@]43C)[C@@H]1CC[C@@H]2C(=O)CO [Deoxycorticosterone] (20 µM),1.25
19,OC(CCCN1CCCCC1)(c1ccccc1)c1ccccc1 [Diphenidol hydrochloride] (20 µM),1.05
20,Cc1cccc(Nc2ccncc2S(=O)(=O)NC(=O)NC(C)C)c1 [Torsemide] (20 µM),1.06

row,Structure (SMILES),fold change of Putrescine concentration
1,CCN(CC)C(=O)Nc1ccc(OCC(O)CNC(C)(C)C)c(C(C)=O)c1 (centres undefined) [Celiprolol hydrochloride] (20 µM),1
2,CC(NCCC(c1ccccc1)c1ccccc1)c1ccccc1 (centres undefined) [Fendiline hydrochloride] (20 µM),1.18
3,Oc1c(I)cc(Cl)c2cccnc12 [Clioquinol] (20 µM),0.906
4,CCCCC1=NC2(CCCC2)C(=O)N1Cc1ccc(-c2ccccc2-c2nnn[nH]2)cc1 [Irbesartan] (20 µM),1.02
5,CCc1ccc(C(=O)C(C)CN2CCCCC2)cc1 (centres undefined) [Eperisone Hydrochloride] (20 µM),0.986
6,CCn1cc(C(=O)O)c(=O)c2cc(F)c(N3CCNC(C)C3)c(F)c21 (centres undefined) [Lomefloxacin hydrochloride] (20 µM),0.781 (active)
7,CC(C)OC(=O)C(C)(C)Oc1ccc(C(=O)c2ccc(Cl)cc2)cc1 [Fenofibrate] (20 µM),1.03
8,CN1CCCN=C1/C=C/c1cccc(O)c1 [Oxantel pamoate] (20 µM),1.03
9,CO/N=C(\C(=O)N[C@@H]1C(=O)N2C(C(=O)[O-])=C(C[n+]3cccc4c3CCC4)CS[C@H]12)c1csc(N)n1 [Cefpirome sulfate] (20 µM),0.213 (active)
10,C[C@H]1C[C@H]2[C@@H]3CCC4=CC(=O)C=C[C@]4(C)[C@@]3(F)[C@@H](O)C[C@]2(C)[C@@]1(O)C(=O)CO [Betamethasone] (20 µM),1.07
11,Cc1cc(NS(=O)(=O)c2ccc(N)cc2)no1 [Sulfamethoxazole] (20 µM),1.13
12,Fc1ccc(C(c2ccc(F)cc2)N2CCN(C/C=C/c3ccccc3)CC2)cc1 [Flunarizine dihydrochloride] (20 µM),1.07
13,CN1CCN(CCCN2c3ccccc3Sc3ccc(S(=O)(=O)N(C)C)cc32)CC1 [Thioproperazine dimesylate] (20 µM),0.969
14,Cn1c(=O)c2nc[nH]c2n(C)c1=O [Theophylline monohydrate] (20 µM),1.24
15,COC(=O)C1=C(C)NC(C)=C(C(=O)OC)C1c1ccccc1[N+](=O)[O-] [Nifedipine] (20 µM),1.05
16,O=C(NCc1ncc(C(F)(F)F)cc1Cl)c1c(Cl)cccc1Cl (20 µM),1.01
17,CC(=O)Oc1ccccc1C(=O)Nc1ncc([N+](=O)[O-])s1 [Nitazoxanide] (20 µM),1.02
18,CC(=O)CCCCn1c(=O)c2c(ncn2C)n(C)c1=O [Pentoxifylline] (20 µM),1
19,CN(C)CCc1c[nH]c2ccc(Cn3cncn3)cc12 [Rizatriptan benzoate] (20 µM),0.97
